From PubChem BioAssay AID1851 (National Center for Advancing Translational Sciences (NCATS), 2009)
Among all 16,000 compounds or so, about 5,100 (32%) were called active. Not shown: some 25% with an inconclusive outcome. Some of the results follow. A number with no mark means an inactive call. Calls follow the shape of the dose curve; as a rule, active = well fitted curve in the direction sought with a large enough effect; inconclusive = small, poorly fitted or top-dose-only effect, or effect the other way; inactive = no such curve, though single readings can be large or run the other way.

Target: Cytochrome P450 3A4 (Homo sapiens) (UniProt P08684)
Sequence (P08684 whole entry, looked up): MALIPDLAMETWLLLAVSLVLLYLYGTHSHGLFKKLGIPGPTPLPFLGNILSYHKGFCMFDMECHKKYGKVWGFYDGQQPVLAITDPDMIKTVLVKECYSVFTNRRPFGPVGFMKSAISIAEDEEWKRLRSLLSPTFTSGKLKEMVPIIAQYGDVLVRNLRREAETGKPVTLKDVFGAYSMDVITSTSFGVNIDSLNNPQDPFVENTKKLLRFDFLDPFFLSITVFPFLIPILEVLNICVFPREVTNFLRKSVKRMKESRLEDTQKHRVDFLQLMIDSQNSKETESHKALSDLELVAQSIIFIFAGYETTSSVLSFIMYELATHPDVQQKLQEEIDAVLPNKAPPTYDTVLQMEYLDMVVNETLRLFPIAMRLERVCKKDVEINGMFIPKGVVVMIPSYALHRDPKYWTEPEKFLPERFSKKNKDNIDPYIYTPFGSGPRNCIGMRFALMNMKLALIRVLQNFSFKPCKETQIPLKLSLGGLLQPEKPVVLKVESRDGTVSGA
Experiment: Cytochrome panel assay with activity outcomes
Conditions: recombinant CYP, pro-luciferin dealkylation, luminescence, p450-cyp3a4; series mostly up to 57.1 µM; activity, negative = inhibition: at the top concentration
% is scaled to controls: 0 for no effect and ±100 for the full control effect.

Structure (SMILES) | AC50 | activity, negative = inhibition
O=C(c1ccc(COc2ccc(F)cc2)o1)n1cccn1 | – | -13.5%
CCc1cccc(NC(=O)CN(C)S(=O)(=O)c2cnc[nH]2)c1 | 2.51 µM (active) | –
COc1ccc(CN[C@H](C)C(=O)O)cc1 | – | 0.14% [at 11.4 µM]
CCOc1c2ccc(C(=O)NCc3ccc4c(c3)OCO4)cc2nn1CC | – | 14.3% [at 2.29 µM]
COc1ccc(C(=O)Nc2cccc(-c3cnc4ccccc4n3)c2)cc1 | 2.51 µM (active) | –
Cc1cc(NC(=O)COc2ccc(Cl)cc2Cl)n(-c2ccccc2)n1 | – | -28.2% [at 11.4 µM]
CC(=O)Nc1ccc2c(c1)OCCOCCOc1cc(NC(C)=O)ccc1OCCOCCOCCO2 | – | -17.9%
Cc1cccc(NS(=O)(=O)c2c(C)n[nH]c2C)c1 | 25.1 µM (active) | –
O=P(O)(COc1ccccc1)COc1ccccc1 | – | -4.02%
Cn1c([N+](=O)[O-])cnc1COC(N)=O | – | -5.99% [at 25.6 µM]
CN1CCN(c2ncc3ncc(=O)n(C[C@H]4CCCO4)c3n2)CC1 | – | 10.6%
COc1cccc(Cn2c(=O)cnc3cnc(OCc4ccccc4)nc32)c1 | 12.6 µM (active) | –
CCCc1cc(=O)[nH]c(=S)[nH]1 | – | -10.8% [at 25.6 µM]
O=C(CSc1nnc(SCc2cccc3ccccc23)s1)c1ccc2c(c1)OCO2 | 2.82 µM (active) | –
COC(=O)[C@@]1(Cc2ccccc2)[C@H]2c3cc(C(=O)N4CCCC4)n(C)c3C[C@H]2CN1C(=O)c1ccccc1 | 3.98 µM (active) | –
O=C1C=C(Nc2nc(C(=O)O)cc(=O)[nH]2)c2ccccc2C1=O | – | -12.4% [at 11.4 µM]
COc1ccc(NS(=O)(=O)c2ccc(I)cc2)cc1N1CCN(C)CC1 | – | -53%
CC(C)(CO[C@H]1C[C@H]2CC[C@@]1(C)C2(C)C)[N+](=O)[O-] | – | -5.92% [at 11.4 µM]
CCC(=O)NC(=S)Nc1ccc(NC(=O)COc2ccc(Cl)cc2Cl)cc1 | 12.6 µM (active) | –
C[C@@H](C1=C(CCN(C)C)Cc2ccccc21)c1ccccn1 | – | -14.4%

Structure (SMILES) | AC50 | activity, negative = inhibition
CCCn1cnc2c1c(=O)n(CCCCC(C)=O)c(=O)n2C | – | -14.5%
COc1cccc(/C=N/Nc2nc(N3CCCC3)nc(N3CCCC3)n2)c1O | 10 µM (active) | –
O=C(O)CCc1nc(-c2ccccc2-n2cccc2)no1 | 2.51 µM (active) | –
CN1CCN(c2nc3cc(C(F)(F)F)ccc3n3cccc23)CC1 | – | -28%
Cc1cc(C)n(C(=O)CCCCCCCCC(=O)n2nc(C)cc2C)n1 | 4.47 µM (active) | –
CC(=O)OC[C@@H]1O[C@H](CCON=C(C)C)C=C[C@@H]1OC(C)=O | – | -14.8% [at 11.4 µM]
CCN(CC)Cc1c(O)c(Cl)cc2c3c(c(=O)oc12)CCCC3 | – | -27.4%
O=C(NN=C1c2ccccc2-c2ccccc21)c1ccccn1 | 14.1 µM (active) | –
O=C(NCCCN1CCN(C2CCCCC2)CC1)Nc1ccccc1C(F)(F)F | – | -2.67%
COc1ccccc1CN1CC2(CCN(S(=O)(=O)c3ccccc3)CC2)C1 | 20 µM (active) | –
Cc1ccc(C)c(-n2c(CNC(=O)c3ccco3)nnc2SCC(=O)N2CCc3ccccc32)c1 | 7.08 µM (active) | –
CCCOc1ccc(/C=C/C(=O)Nc2ccc([N+](=O)[O-])cc2C)cc1 | – | 2.56% [at 11.4 µM]
CC(C)(C)N1C(=O)[C@H]2[C@@H]3[C@H](O)C=CC(=O)[C@H]3CC[C@H]2C1=O | – | -16.6% [at 11.4 µM]
COc1cccc(-c2nc(NCc3ccccc3)c3ccccc3n2)c1 | 12.6 µM (active) | –
CC(=O)Nc1cccc(C(=O)OC(C(=O)c2ccc(C)c(C)c2)c2ccccc2)c1 (stereo not drawn) | – | 8% [at 2.29 µM]
CC(=O)/C=C/c1ccc2ccccc2n1 | – | -12.5%
O=C(CSc1nc2ccccc2s1)N1c2ccccc2Sc2ccc(C(F)(F)F)cc21 | 6.31 µM (active) | –
O=S(=O)(C[C@H](O)C(Cl)(Cl)Cl)NNc1ccccc1 | – | -15.6% [at 11.4 µM]
O=C(O)[C@H]1CCCC[C@@H]1C(=O)Nc1nc2ccccc2[nH]1 | – | -6.18% [at 11.4 µM]
C=CCN1C(=NC(=O)CC)SC2CS(=O)(=O)CC21 (stereo not drawn) | – | -11.1%

Structure (SMILES) | AC50 | activity, negative = inhibition
Cc1cccc(OCC(=O)NNC(=O)CSc2ncc(C#N)c(N)n2)c1 | 14.1 µM (active) | –
COc1c(/C=N/Nc2ccc([N+](=O)[O-])cc2[N+](=O)[O-])c(C)nn1-c1ccccc1 | – | -17.2%
NC(=S)c1ccc[n+]([C@@H]2O[C@@H](COP(=O)([O-])OP(=O)(O)OC[C@@H]3O[C@@H](n4cnc5c(N)ncnc54)[C@@H](OP(=O)(O)O)[C@H]3O)[C@@H](O)[C@H]2O)c1 | 12.6 µM (active) | –
CCNc1ncc2nc(CCc3ccccc3)c(=O)n(-c3ccccc3)c2n1 | 5.01 µM (active) | –
Cc1ccc(Oc2nnc(-c3ccccc3)cc2C#N)cc1 | – | -24.2%
CC(C)[C@H](NC(=O)OC(C)(C)C)[C@@H](O)CC(=O)C(C)(C)C | – | -11% [at 11.4 µM]
Cc1cc(C)c2cc(C#N)c(NCCOC(=O)c3ccccc3C)nc2c1 | 7.08 µM (active) | –
O=C1[C@H]2[C@H]3[C@H](O)[C@H](O)C/C(=N/OC[C@@H](O)COCc4ccco4)[C@@H]3CC[C@@H]2C(=O)N1C[C@@H]1CCCO1 | – | -23.9% [at 11.4 µM]
Clc1ccccc1-c1ccc2ncnc(NCCN3CCOCC3)c2c1 | 5.01 µM (active) | –
O=C(NCCCn1ccnc1)Nc1ccc(Cl)cc1 | 0.398 µM (active) | –
CCS(=O)(=O)N1CCC(C(=O)NCc2ccc(F)cc2Cl)CC1 | – | -27.7%
Nc1cccc(OCc2nc(N)nc(N)c2-c2ccc(Cl)cc2)c1 | 1.58 µM (active) | –
O=C(c1ccncc1)N1CCC2(CC1)CN(c1ccccc1)C2 | – | -28.5%
Cc1ccc(C(C(=O)NC2CCCCC2)N2CCN(C(=O)c3ccco3)CC2)cc1 (stereo not drawn) | – | -19.6% [at 2.29 µM]
COc1ccc(-c2nc3cnc(Nc4ccccc4)nc3n(CCC#N)c2=O)cc1 | – | -23.2%
CN1CCC2(CC1)CCN(C(=O)c1cc(C(F)(F)F)cc(C(F)(F)F)c1)CC2 | – | -4.42%
Nc1c(-c2cccs2)cnn1-c1nc(-c2ccc(F)cc2)cs1 | 3.98 µM (active) | –
COc1cccc(-c2cncnc2NCc2ccccc2OC)c1 | 0.501 µM (active) | –
